# Test system: HepG2
# Assay: GSK_TCMDC: Percent inhibition of human HepG2 cell line. Test compounds present at 10uM.
# Type: functional
row,SMILES,Inhibition [%]
1,Cc1cc(C(=O)Nc2nc(-c3ccccn3)nc3ccsc23)no1,44
2,Cc1cc(=NN=CC=Cc2ccccc2)c2ccc(F)cc2[nH]1,14
3,NC(=O)c1cccc(C(=O)Nc2cccc(-c3ccc(-c4nc5ccccc5[nH]4)s3)c2)c1,37
4,Cc1cc2ncn(-c3nccc(NCc4ccc(F)c(C)c4)n3)c2cc1C.O=C(O)C(F)(F)F,10
5,CN(C)c1ccc(N2C(N)=NC(N)=NC23CCCC3)cc1.Cl,1
6,CCNc1cc(C(=O)N[C@@H](Cc2ccccc2)[C@H](O)CNC(CC)c2cccc(Cl)c2)cc(N2CCCC2=O)c1.Cl (stereo not given in full),12
7,CC(C)CCN1CCCN(Cc2cccc(NC(=O)c3cc4ccccc4s3)c2)CC1.O=C(O)C(F)(F)F,34
8,N/C(=N\c1cccc(Cc2ccccc2)n1)NCc1ccccc1,57
9,FC(F)(F)c1ccc2c(NN=Cc3cccc(Cl)c3)ccnc2c1,7
10,Cn1nc(-c2ccc(NC(=O)Nc3cc(C(F)(F)F)ccc3F)c(F)c2)c2cnc(NCCCn3ccnc3)nc21.O=C(O)C(F)(F)F,45
11,Oc1ccc2[nH]cc(C3CCN(CCCCCCCCCN4CCC(c5c[nH]c6ccc(O)cc56)CC4)CC3)c2c1,22
12,COc1ccc(N2C(=O)C3C(C2=O)C2(C)c4ccccc4C3(C)c3ccccc32)c([N+](=O)[O-])c1 (stereo not given),11
13,COc1ccc(Cl)cc1NC(=O)Nc1cc(C)nc2ccccc12,10
14,CC1(C)CN(CCC2CCC(NC(=O)/C=C/c3ccccc3F)CC2)Cc2ccc(C#N)cc21.Cl (stereo not given),0
15,CN(C)CCCOc1ccc(CNCC(C)(C)c2nc(-c3ccc(Cl)c(O)c3)c(-c3ccncc3)[nH]2)cc1.Cl,64
16,Cc1cc(C(=O)CN2C(=O)NC3(CCOc4ccccc43)C2=O)c(C)n1Cc1ccco1 (stereo not given),13
17,Cc1cc(C)c(S(=O)(=O)N2CCCCC(c3cccc(C(F)(F)F)c3)=N2)c(C)c1,0
18,Cc1cccc2nc(-c3ccc(-c4ccc(C(=O)NCCc5cn(C)cn5)cc4)s3)[nH]c12,0
19,N#Cc1ccc(CN2CCC(Oc3ccc(NC(=O)c4ccco4)cc3Cl)C2)cc1.O=C(O)C(F)(F)F (stereo not given),13
20,Cl.Oc1cccc(Nc2ccnc3cc(-c4ccncc4)ccc23)c1,8

row,SMILES,Inhibition [%]
1,COc1ccc(O)c(C(=O)NCCc2ccc(OC)c(-c3ccc(C(C)(C)C)cc3)c2)c1,11
2,O=C(O)C(F)(F)F.Oc1ccc2[nH]c(-c3cccc(F)c3)nc2c1CNCc1ccccc1,29
3,CCCc1cc(Cc2cnc(N)nc2N)cc(CC)c1O.Cl,56
4,Br.CCCCCCCCn1c2c(c(=N)c3c1CCC3)CCC2,47
5,CCOc1cc(NCCCNc2ncc([N+](=O)[O-])cc2C)nc2ccccc12,10
6,CCC(CC)n1c(COC)cc2c3c(N)nc(N)nc3ccc21,71
7,CCN(CC)CCN(Cc1ccc(-c2ccc(C(F)(F)F)cc2)cc1)C(=O)Cn1c(CCc2ccc(F)cc2)nc(=O)c2sccc21.O=C(O)C(O)C(O)C(=O)O,100
8,c1ccc2[nH]c(-c3ccc(-c4ccc(CN5CCN(c6ccncc6)CC5)cc4)s3)nc2c1,25
9,O=c1cc(NCCCNCc2ccc3c(c2)OC(F)(F)O3)[nH]c2ccccc12,0
10,Cc1nc2nc(N)nc(N)c2c(C)c1Cc1cccc(C(N)=O)c1.Cl,59
11,COc1ccccc1C1CCN(C2CCC(NC(=O)/C=C/c3cc(F)cc(F)c3)CC2)CC1 (stereo not given),45
12,Cl.O=S(=O)(c1ccc(OCc2ccc(Cl)cc2)cc1)c1cc2c(cc1OCc1ccccc1)CCN(C1CCC1)CC2,17
13,Cc1ccc2[nH]c(C)cc(=NN=Cc3cccc(F)c3)c2c1,6
14,COc1cc(NC(=O)N2CCc3cc(OC)c(OCCN4CCCCC4)cc32)cc(C(F)(F)F)c1.O=C(O)C(=O)O,9
15,C=C(C)C1CC=C(CN2CCC(N3CCc4cc(NC(=O)c5cc(C)on5)ccc43)C2)CC1 (stereo not given),26
16,CC(=O)Nc1nc(C(=O)Nc2cccc(-c3cccc(-c4nc5ccccc5[nH]4)c3)c2)cs1,31
17,Cc1cccc2nc(-c3cccc(-c4ccc(NC(=O)C(C)CN5CCOCC5)cc4)c3)[nH]c12 (stereo not given),7
18,COc1cc2nc(C)nc(Nc3ccc(Cc4ccccc4)cc3)c2cc1OC.Cl,16
19,CC(C)Oc1cc2c(cc1NS(=O)(=O)c1ccc(-c3ccc(Cl)cc3)cc1F)CCN(C)CC2.Cl,29
20,COc1cc2nc(N(C)C)nc(Nc3ccc4c(cnn4Cc4ccccc4)c3)c2cc1OC,90
